Results: PubChem BioAssay (Tox21)
Values joined by “and” are separate entries in the source; they are usually repeats but may differ in a detail not shown here. Equal values may be shown once. Records with an inconclusive call do not appear. A call without a number means that no potency is given here. Where a structure was tested more than once in an assay, its records may differ in their call. Active and inactive are the calls of the source. Unless noted, the call rests on the fitted dose curve; in most records, active means well fitted curve in the direction sought with a large enough effect in the repeat runs; inconclusive means weak or mixed curves; inactive means no such curve, though single readings can be large; an effect the other way counts as inactive or inconclusive.

Legend:
[1] = qHTS assay to identify small molecule antagonists of the constitutive androstane receptor (CAR) signaling pathway - cell viability counter screen (AID 1224837); further: nearly all actives have a fitted effect of over 45% in size; further: potency means the concentration at half of the fitted maximal effect
In short: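 Multiplexed cytotoxicity read-out for the CAR antagonist screen: double-stable HepG2-CYP2B6-hCAR cells co-treated with 50 nM CITCO (final) and compound over 15 concentrations, incubated 23 hr, then assessed by CellTiter-Fluor fluorescence.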

[2] = biological target: Nuclear receptor subfamily 1 group I member 3 (Homo sapiens) (UniProt Q14994); assay: qHTS assay to identify small molecule antagonists of the constitutive androstane receptor (CAR) signaling pathway (AID 1224838); further: nearly all actives have a fitted effect of over 40% in size; further: potency means the concentration at half of the fitted maximal effect
Chain of Nuclear receptor subfamily 1 group I member 3 (Homo sapiens) (Q14994 whole entry, looked up): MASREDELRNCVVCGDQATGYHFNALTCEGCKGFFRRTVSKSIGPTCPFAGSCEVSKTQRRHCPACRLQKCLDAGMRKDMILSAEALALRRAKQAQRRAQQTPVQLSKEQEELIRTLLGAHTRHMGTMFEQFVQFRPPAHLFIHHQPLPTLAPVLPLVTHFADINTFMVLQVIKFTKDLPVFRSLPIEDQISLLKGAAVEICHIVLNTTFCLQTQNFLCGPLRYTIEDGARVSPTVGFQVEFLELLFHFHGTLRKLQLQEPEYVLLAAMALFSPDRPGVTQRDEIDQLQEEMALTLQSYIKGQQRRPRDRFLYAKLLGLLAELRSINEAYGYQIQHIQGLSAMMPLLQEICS
In short: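 Compounds were titrated across 15 concentrations onto HepG2 cells double-stably expressing hCAR and a CYP2B6-2.2kb reporter, together with 50 nM CITCO (final). After 24 h at 37 C, luciferase activity was measured by luminescence.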

[3] = biological target: Nuclear receptor subfamily 1 group I member 3 (Homo sapiens) (UniProt Q14994); assay: qHTS assay to identify small molecule agonists of the constitutive androstane receptor (CAR) signaling pathway (AID 1224839); further: nearly all actives have a fitted effect of over 15% in size; further: potency means the concentration at half of the fitted maximal effect;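 on activation: HepG2 cells stably carrying human CAR and a CYP2B6 luciferase reporter; series mostly up to about 92 µM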
In short: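 Luminescence read-out (ONE-Glo, 30 min, room temperature) from double-stable HepG2-CYP2B6-hCAR cells exposed 24 h to 15-point compound series in presence of 0.75 uM PK11195 final.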

[4] = qHTS assay to identify small molecule antagonists of the estrogen related receptor signaling pathway with the pleiotropic PPARgamma coactivator (PGC) from Tox21 10K library (AID 1224841; call rule not given here; further: series mostly up to about 92 µM; actives are mostly falling curves and most rising ones were filed inactive; nearly all actives have a fitted effect of over 50% in size)
In short: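 Antagonism in this quantitative HTS is taken from loss of luciferase signal in PGC/ERR cells. Cells (2,000/well) are treated with compounds in DMSO after a 6 h settling period and read by One-Glo luminescence after 18 h.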

[5] = qHTS assay to identify small molecule agonists of the estrogen related receptor signaling pathway with the pleiotropic PPARgamma coactivator (PGC) from Tox21 10K library (AID 1224842); further: nearly all actives have a fitted effect of over 15% in size
In short: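 Luminescence from One-Glo (30 min, room temperature) measured after PGC/ERR cells had 18 h at 37 C with pinned compound (23 nL in DMSO). Cells had been seeded at 2,000 per well and pre-incubated 6 h.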

[6] = biological target: Thyrotropin receptor (Homo sapiens) (UniProt P16473); assay: qHTS assay to identify small molecule agonists of the thyroid stimulating hormone receptor (TSHR) signaling pathway (AID 1224843; calls by dose curve; further: nearly all actives have a fitted effect of over 45% in size)
Chain of Thyrotropin receptor (Homo sapiens) (P16473 whole entry, looked up): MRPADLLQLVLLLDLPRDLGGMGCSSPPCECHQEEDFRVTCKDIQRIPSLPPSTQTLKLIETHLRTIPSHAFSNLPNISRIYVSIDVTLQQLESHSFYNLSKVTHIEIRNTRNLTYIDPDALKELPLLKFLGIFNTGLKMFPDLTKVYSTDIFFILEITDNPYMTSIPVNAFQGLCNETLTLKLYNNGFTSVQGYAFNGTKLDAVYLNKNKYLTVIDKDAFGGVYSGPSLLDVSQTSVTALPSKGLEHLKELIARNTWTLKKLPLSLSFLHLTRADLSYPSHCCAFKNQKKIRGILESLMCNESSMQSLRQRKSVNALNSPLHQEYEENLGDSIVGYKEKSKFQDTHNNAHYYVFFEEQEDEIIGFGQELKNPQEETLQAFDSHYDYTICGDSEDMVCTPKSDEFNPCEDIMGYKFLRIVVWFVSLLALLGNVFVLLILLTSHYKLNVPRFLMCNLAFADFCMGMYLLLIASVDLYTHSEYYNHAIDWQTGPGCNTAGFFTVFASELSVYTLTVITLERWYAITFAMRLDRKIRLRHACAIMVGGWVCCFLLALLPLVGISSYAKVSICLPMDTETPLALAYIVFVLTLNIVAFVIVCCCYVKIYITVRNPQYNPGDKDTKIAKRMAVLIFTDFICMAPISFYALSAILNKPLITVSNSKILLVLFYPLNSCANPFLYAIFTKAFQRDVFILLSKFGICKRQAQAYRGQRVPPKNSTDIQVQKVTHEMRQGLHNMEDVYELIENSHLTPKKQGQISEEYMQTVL
In short: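 HEK293 cells stably bearing the thyrotropin receptor were plated at 800 cells/well and challenged with compound (30 min, RT). Accumulated cAMP was quantified via cAMP-d2 competing for cryptate-tagged antibody.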

[7] = qHTS assay to identify small molecule agonists of the hypoxia (HIF-1) signaling pathway - cell viability counter screen (AID 1224844; calls by dose curve; further: nearly all actives have a fitted effect of over 50% in size)
In short: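 Tox21 10K compounds were added to HRE-bla ME-180 cells (0.5% dialyzed FBS) and incubated 17 hrs at 37C; ATP-based CellTiter-Glo luminescence then reported cell viability in the same wells.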

[8] = qHTS assay to identify small molecule agonists of the hypoxia (HIF-1) signaling pathway (AID 1224846; active means well fitted activation curve with a large enough effect in the signal ratio in the repeat runs, not every such curve was filed as active; the % refers to the signal ratio)
In short: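 Steps: seed ME-180 HRE-bla cells (2,000/well, 0.5% dialyzed FBS); incubate 5 hrs at 37C; pin-transfer compounds or DMSO; incubate 17 hrs; add LiveBLAzer B/G substrate CCF4-AM; measure reporter activation by FRET.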

[9] = qHTS assay to identify small molecule antagonists of the estrogen related receptor signaling pathway with the pleiotropic PPARgamma coactivator (PGC) from Tox21 10K library - cell viability counter screen (AID 1224840; active means well fitted cell-killing curve with a large enough effect in the repeat runs, not every such curve was filed as active; further: nearly all actives have a fitted effect of over 40% in size; further: potency means the concentration at half of the fitted maximal effect)
In short: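 Step one, plate 2,000 PGC/ERR cells per well; step two, incubate 6 h at 37 C/5% CO2; step three, pin-transfer compounds; step four, incubate 17.5 h; step five, add CellTiter-Fluor and read fluorescence after 30 min.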

[10] = qHTS assay to identify small molecule agonists of H2AX (AID 1224845; active means well fitted activation curve with a large enough effect in the signal ratio in the repeat runs, not every such curve was filed as active; the % refers to the signal ratio)
In short: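 Phospho-H2AX Ser139 measured by HTRF (ex 320 nm; em 665 and 620 nm) after 24 hr antibody incubation. Compounds, 15 concentrations, 0.76% DMSO, were applied to CHO-K1 cells for 3hr at 37C before lysis.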

Row | Compound | Potency [1] | Potency [2] | Potency [3] | Potency [4] | outcome [5] | Potency [6] | Potency [7] | outcome [8] | Potency [9] | Potency [10]
1 | Nc1cc([N+](=O)[O-])ccc1O | 30.6 µM (active) | inactive | inactive | inactive | inactive | inactive | inactive | inactive |  | 
2 | CC[C@H](C)C(=O)O[C@H]1C[C@@H](C)C=C2C=C[C@H](C)[C@H](CC[C@@H]3C[C@@H](O)CC(=O)O3)[C@H]21 | inactive | inactive | inactive | inactive | inactive | inactive | inactive | inactive | 69.6 µM (active) and inactive | inactive
3 | CCc1ccc(CCOc2ccc(CC3SC(=O)NC3=O)cc2)nc1 (stereo not drawn) | inactive | inactive | inactive |  |  |  | inactive | inactive | inactive | inactive
4 | C/C=C1/CC2C=CC1C2 (stereo not drawn) | inactive | inactive | inactive |  |  |  | inactive | inactive | inactive | inactive
5 | OCC(CO)(CBr)CBr | inactive | inactive | inactive | inactive | inactive | inactive | inactive | inactive | inactive | inactive
6 | O=C(O)CCCCCCCCCCC(=O)O | inactive | inactive and 1 nM (active) | inactive |  |  | inactive | inactive | inactive | inactive | inactive
7 | CC(=O)Nc1cccc(O)c1 | inactive | inactive | inactive |  |  | inactive | inactive | inactive |  | inactive
8 | CC1=CC(=O)NS(=O)(=O)O1 | inactive | 48.7 µM (active) and inactive | inactive |  |  | inactive | inactive | inactive | inactive | inactive
9 | N[C@@H](Cc1cc(I)c(Oc2cc(I)c(O)c(I)c2)c(I)c1)C(=O)O | inactive | inactive | inactive | inactive | inactive | inactive | inactive | inactive |  | inactive
10 | C=CCNC(N)=S | inactive | inactive | inactive |  |  | inactive | inactive | inactive |  | inactive
11 | C=C(C)C(=O)Nc1ccc(Cl)c(Cl)c1 | inactive | inactive | 55 µM (active) and 48.4 µM (active) |  |  | inactive | inactive | inactive | inactive | inactive
12 | O=c1[nH]nnc2ccccc12 | inactive | inactive | inactive | inactive | inactive | inactive | inactive | inactive | inactive | inactive
13 | CC1=C(C)S(=O)(=O)CCS1(=O)=O | inactive | inactive | 3.01 µM (active) | inactive | inactive |  | inactive | inactive | inactive | inactive
14 | CCCCN(CCCC)CCCC | inactive | inactive | inactive |  |  | inactive | inactive | inactive | inactive | inactive
15 | COc1ccc(Cl)cc1C(=O)NCCc1ccc(S(=O)(=O)NC(=O)NC2CCCCC2)cc1 | inactive | inactive | inactive |  |  | inactive | inactive |  | inactive | inactive
16 | O=C(Oc1ccccc1)c1ccccc1 | inactive | inactive | inactive | inactive | inactive | inactive | inactive | inactive |  | inactive
17 | CSCCC=O | inactive | inactive | inactive | inactive | inactive |  | inactive | inactive | inactive | inactive
18 | CC1CCC2CC1C2(C)C (stereo not drawn) | inactive | inactive | inactive |  |  | inactive | inactive | inactive | inactive | inactive
19 | COCCCOc1ccnc(CS(=O)c2nc3ccccc3[nH]2)c1C (stereo not drawn) | inactive | inactive | 6.83 µM (active) | inactive | inactive | inactive | inactive | inactive |  | inactive
20 | O=C(O)CCCC[C@@H]1SC[C@@H]2NC(=O)N[C@@H]21 | inactive | inactive | inactive | inactive | inactive | inactive | inactive |  |  | inactive
21 | C=C(C)C(=O)OCCOCCOCCOC(=O)C(=C)C | inactive | inactive | inactive |  |  | inactive | inactive | inactive | inactive | inactive
22 | CCCCC(CC)COC(=O)CCCCC(=O)OCC(CC)CCCC (stereo not drawn) | inactive | inactive | inactive |  |  | inactive | inactive | inactive | inactive | inactive
23 | Cc1cccc(O)c1 | inactive | inactive | inactive | inactive | inactive |  | inactive | inactive | inactive | inactive
24 | Cc1ccc(N(C)C)cc1 | inactive | inactive | inactive and 27.3 µM (active) |  |  | inactive | inactive | inactive |  | inactive
